Assay results published in paper PMC7819943, “Rice protein-binding microarrays: a tool to detect cis-acting elements near promoter regions in rice”.
Whole data set: some 68,000 sequences, median “fluorescence intensity (a.u.)” near 9,100, cut for the highest 2% near 16,000. For the sample, the highest values were picked, then their nearest neighbours and some sequences at random.

What follows are sequences tested against OsWRKY34 (Oryza sativa, UniProt Q0JBA9 1-250) (assay: protein-binding microarray (RPBM); PBS, 2% BSA, 51.3 ng/ul salmon testes DNA, 50 uM zinc acetate, 200 nM TF, 25 C, 1 h; high values mean tight binding). Conditions: protein: recombinant; tags: N-terminal polyhistidine and DsRed monomer fusion (pET32a); label: CyDye5-dUTP incorporated in the synthesized complementary strand; 3' TTTTT single-stranded linker to array surface; dsDNA, one strand shown.
OsWRKY34, sequence (Q0JBA9 entry or part of it): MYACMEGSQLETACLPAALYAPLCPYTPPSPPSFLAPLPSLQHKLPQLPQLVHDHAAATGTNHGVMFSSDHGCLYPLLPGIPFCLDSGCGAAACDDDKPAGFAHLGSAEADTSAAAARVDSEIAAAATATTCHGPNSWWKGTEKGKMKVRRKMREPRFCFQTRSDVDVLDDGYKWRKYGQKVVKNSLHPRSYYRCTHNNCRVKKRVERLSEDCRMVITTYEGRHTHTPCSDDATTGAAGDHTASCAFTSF
Method in brief: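 An Axon 4000B scanner gave the binding signal as per-feature fluorescence intensity in arbitrary units. This followed washing of a custom Agilent array that had been incubated for 1 h at 25 °C with 200 nM protein in PBS, 2% BSA, salmon testes DNA and 50 µM zinc acetate. The proteins were transcription factors fused at the N-terminus to polyhistidine and DsRed, expressed in E. coli BL21-CodonPlus and purified on Ni–NTA.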
With “AGATTGTGGTGGGTGTTGATTGTGGTGATCTTGTCCCCTCCGGAGTCACCTAGTGCAG” the binding signal was 13000 fluorescence intensity (a.u.). With “TCAGTCGCTTCCTCTCTTTATTATCACAGATTCACAGTCCCGGAGTCACCTAGTGCAG” the binding signal was 8370 fluorescence intensity (a.u.). In the case of “GGGAATATTAGTGGGATGGGGATGAGGAATTGAGGAAGAACGGAGTCACCTAGTGCAG”, the binding signal is reported as 13400 fluorescence intensity (a.u.). With “CATAAACGACGCCGCATCAGACAAACTAAACGCGACAATACGGAGTCACCTAGTGCAG” the binding signal was 8100 fluorescence intensity (a.u.). In the case of “CATTAATTCCAACATATAGTACTCCGCCATTTTGACTCGCCGGAGTCACCTAGTGCAG”, the binding signal is reported as 8640 fluorescence intensity (a.u.). “ATCTGGTCTGCAGGTATTTTCTTTGTATTGTATATTTCTACGGAGTCACCTAGTGCAG” was tested, and the binding signal was 10000 fluorescence intensity (a.u.). “TCTCGCCACCTTCGCCTCCATCTCATCGACCGCCCACTTCCGGAGTCACCTAGTGCAG” was tested, and the binding signal was 12800 fluorescence intensity (a.u.). In the case of “GTCTCTCTCACCGTCTCCGTGCTCCTCCGCCGCCCAAGGGCGGAGTCACCTAGTGCAG”, the binding signal is reported as 12900 fluorescence intensity (a.u.). With “TTGACGCCGTTGACTTTTTAGTACATGTTTGACCATTCGTCGGAGTCACCTAGTGCAG” the binding signal was 49900 fluorescence intensity (a.u.). For “GACCTTATTTGCATTGATTGACCTTATTTGCATTGATTTTCGGAGTCACCTAGTGCAG”, the binding signal was 19700 fluorescence intensity (a.u.). For “ATCACAATAGTAACTATACTCTACAATCCATGGTTTCTTACGGAGTCACCTAGTGCAG”, the binding signal was 8960 fluorescence intensity (a.u.). In the case of “GCGGCAGGTTTCGGCGGCGGGGCGGGCGGCAGGTGTCGGCCGGAGTCACCTAGTGCAG”, the binding signal is reported as 20000 fluorescence intensity (a.u.). For “TTTCTCACTGTTATATTGTCTAATATCATCTTTCTCTTTTCGGAGTCACCTAGTGCAG”, the binding signal was 9880 fluorescence intensity (a.u.). In the case of “CCGTCCGCCATTGCAGCTTCGTTGTTCTGTACCTTCTTGCCGGAGTCACCTAGTGCAG”, the binding signal is reported as 10900 fluorescence intensity (a.u.). “CGTCTCTAAATACTTGACGCCGTTGACTTTTTTAAATATGCGGAGTCACCTAGTGCAG” was tested, and the binding signal was 26900 fluorescence intensity (a.u.). “ATTGTATTTCTATATGGACTCTGCTTTTTATTTTTCTCCGCGGAGTCACCTAGTGCAG” was tested, and the binding signal was 8930 fluorescence intensity (a.u.). With “TGTCACAGTGTTTTGTTTGTGTTTTTGACCTTGCTTTCCTCGGAGTCACCTAGTGCAG” the binding signal was 16800 fluorescence intensity (a.u.). With “GTCGATGTGTCTTTTGTGTGTAGTTCTTGTAATTGTTGTGCGGAGTCACCTAGTGCAG” the binding signal was 8220 fluorescence intensity (a.u.). In the case of “CCCGACCCAAACCTCACCGCCGCCGTCGCCGTTGCCGCCGCGGAGTCACCTAGTGCAG”, the binding signal is reported as 8310 fluorescence intensity (a.u.). With “TGGCGGCTCGGTGGCGGAGCTCCGGTGTGGGGTGGTGTGGCGGAGTCACCTAGTGCAG” the binding signal was 8140 fluorescence intensity (a.u.). “GCTGTCGTTGAATTTTTGTTTGTTTTCTTGGCGTGTTGCACGGAGTCACCTAGTGCAG” was tested, and the binding signal was 13300 fluorescence intensity (a.u.). With “CAGCAGATTGCCCATCTCTCGTTGTACTGCCAATCTCTCCCGGAGTCACCTAGTGCAG” the binding signal was 9530 fluorescence intensity (a.u.). With “GTGTTGTGGTTTACTGAATTGATGTTTGGCTTAAGTGATGCGGAGTCACCTAGTGCAG” the binding signal was 11800 fluorescence intensity (a.u.). In the case of “CATTGATTTTTTTTCTGTTTTCATGATCAATTTTTTTTCTCGGAGTCACCTAGTGCAG”, the binding signal is reported as 11100 fluorescence intensity (a.u.). “TCGGTTTGTTTTTTTCCGGTTTATCTTCTTTCGGTTTTTTCGGAGTCACCTAGTGCAG” was tested, and the binding signal was 18500 fluorescence intensity (a.u.). For “AAAAACGTCTCAATTGTAAGCTCACTATCTAACAATTTTCCGGAGTCACCTAGTGCAG”, the binding signal was 11200 fluorescence intensity (a.u.). For “TTTCTTGGTCTTTGGGTTAAATGTGGTTATGCCTTATATTCGGAGTCACCTAGTGCAG”, the binding signal was 8260 fluorescence intensity (a.u.). For “AAACTACCATGGGACTTATATTGCTCCGGTTTTGATAGTTCGGAGTCACCTAGTGCAG”, the binding signal was 8480 fluorescence intensity (a.u.). For “TTCTTCATTATCTCTATTTGTGGTGCTATTGGTTTATTTTCGGAGTCACCTAGTGCAG”, the binding signal was 8980 fluorescence intensity (a.u.). With “CGTTCGCGTTTCGGTTTGACCGCGCGTCTCGCCTAGATTTCGGAGTCACCTAGTGCAG” the binding signal was 8650 fluorescence intensity (a.u.). In the case of “CCGTGCCCACCTGAGCTCGCTTCGCCGCCATTGGCAGCCTCGGAGTCACCTAGTGCAG”, the binding signal is reported as 9100 fluorescence intensity (a.u.). For “CCAGTGGTGGAGTGGAGTGGTGGTGGGGAGACGTGAGGAGCGGAGTCACCTAGTGCAG”, the binding signal was 8630 fluorescence intensity (a.u.). For “ATATATATATATATATATATATTTTGTCTTGAGTGGTTTGCGGAGTCACCTAGTGCAG”, the binding signal was 11700 fluorescence intensity (a.u.). “GCTCCGTCTTCCTGCTCCAGCCGCTCGCCATAGCCCACTGCGGAGTCACCTAGTGCAG” was tested, and the binding signal was 11100 fluorescence intensity (a.u.). For “GGCGTGGGGAGGCGGAGGGAGGGAGGGGAGCGGCTGCGCACGGAGTCACCTAGTGCAG”, the binding signal was 17700 fluorescence intensity (a.u.). For “AGCTGAGGGGCGGCGGCGGCTGGCAAGGGGCGGCGGCGGCCGGAGTCACCTAGTGCAG”, the binding signal was 10900 fluorescence intensity (a.u.). “GGTGCGGCGGTGGGCGGCATGGAGATGGGGAGAGGAGGCGCGGAGTCACCTAGTGCAG” was tested, and the binding signal was 10600 fluorescence intensity (a.u.). For “TCATATGGGTTGGTGTATGTGTATTGTGAGTCTGTGTTTGCGGAGTCACCTAGTGCAG”, the binding signal was 8300 fluorescence intensity (a.u.). “CGCAATCCACTTTCTCTCGCCAAGTCGTCGTCCATCCGATCGGAGTCACCTAGTGCAG” was tested, and the binding signal was 9020 fluorescence intensity (a.u.). In the case of “ATGTTTTTTTTTGGGTCGCTTTCTTTGTGTGTGTATATATCGGAGTCACCTAGTGCAG”, the binding signal is reported as 16400 fluorescence intensity (a.u.). With “GTGTTGTGTTCATCTCCTTCGTTTACTTCTCTTCTCCTCTCGGAGTCACCTAGTGCAG” the binding signal was 11500 fluorescence intensity (a.u.). For “GCACCTCTTTCCTATCACGCGTCACCTTGCTCCATTGTCGCGGAGTCACCTAGTGCAG”, the binding signal was 19000 fluorescence intensity (a.u.). For “TCTTGGGCTTGGGCCTTTGCTATTGTATTGGGTTGGGCCTCGGAGTCACCTAGTGCAG”, the binding signal was 8400 fluorescence intensity (a.u.).
